Test results as given in the supplement of paper PMC10849652.
Targets with a hit are over-represented here; the source holds about 7,900 in all. About 0.6% of all pairs of compound and target were hits.

compound: CC1=C2C(=CC=C1)N=C(N(C2=O)C3=CC=CC=C3C)CN4C=NC5=C(N=CN=C54)N; test: log2 fold change, soluble protein after heating vs DMSO (PISA); higher = thermal stabilisation; K562 cells, 10 uM, 30 min; active = over 0.2 and 3.5 SD of the protein, either way, in both replicates (recomputed)
Method in brief: (§1)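 Quantification of soluble protein used TMTpro 16plex LC-MS/MS, with channel sums equalised. Samples were the supernatant after 21,000xg for 90 min of pooled aliquots from K562 cells (2×10^6 cells/mL) treated with 10 μM compound for 30 min, heated for 3 min over 48°C-58°C, and extracted in PBS with 0.5% NP-40 at 4°C. Values, from duplicates, describe thermal stability against control samples on a log2 fold-change scale.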

Chain of UniProt Q9Y2E5 (Q9Y2E5 whole entry, looked up): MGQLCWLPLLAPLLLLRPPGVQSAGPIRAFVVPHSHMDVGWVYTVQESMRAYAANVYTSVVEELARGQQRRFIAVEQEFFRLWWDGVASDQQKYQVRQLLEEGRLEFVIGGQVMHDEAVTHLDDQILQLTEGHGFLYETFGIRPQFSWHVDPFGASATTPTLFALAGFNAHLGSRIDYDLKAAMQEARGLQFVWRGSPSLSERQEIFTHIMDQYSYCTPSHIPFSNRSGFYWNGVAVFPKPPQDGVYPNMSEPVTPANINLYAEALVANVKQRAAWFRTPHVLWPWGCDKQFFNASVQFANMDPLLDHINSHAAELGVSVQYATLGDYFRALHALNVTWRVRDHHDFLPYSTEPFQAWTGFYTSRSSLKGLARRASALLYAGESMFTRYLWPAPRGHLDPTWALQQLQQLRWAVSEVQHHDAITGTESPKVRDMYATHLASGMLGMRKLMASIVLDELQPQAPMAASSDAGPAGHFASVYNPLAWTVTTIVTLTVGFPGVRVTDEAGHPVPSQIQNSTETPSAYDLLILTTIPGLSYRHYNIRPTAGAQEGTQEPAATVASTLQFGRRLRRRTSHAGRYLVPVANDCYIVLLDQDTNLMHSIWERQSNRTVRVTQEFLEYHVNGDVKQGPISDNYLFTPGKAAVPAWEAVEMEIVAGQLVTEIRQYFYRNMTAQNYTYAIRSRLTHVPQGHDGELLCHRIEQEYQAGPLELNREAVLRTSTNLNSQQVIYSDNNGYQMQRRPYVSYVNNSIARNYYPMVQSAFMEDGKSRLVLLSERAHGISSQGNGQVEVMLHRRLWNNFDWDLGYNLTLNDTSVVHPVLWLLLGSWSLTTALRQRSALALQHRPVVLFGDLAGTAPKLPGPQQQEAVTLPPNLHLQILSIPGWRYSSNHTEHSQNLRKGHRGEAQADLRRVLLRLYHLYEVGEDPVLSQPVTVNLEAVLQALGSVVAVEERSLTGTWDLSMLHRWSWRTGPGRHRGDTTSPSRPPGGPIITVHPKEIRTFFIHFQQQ
Chain of UniProt Q6P9B9 (Q6P9B9 whole entry, looked up): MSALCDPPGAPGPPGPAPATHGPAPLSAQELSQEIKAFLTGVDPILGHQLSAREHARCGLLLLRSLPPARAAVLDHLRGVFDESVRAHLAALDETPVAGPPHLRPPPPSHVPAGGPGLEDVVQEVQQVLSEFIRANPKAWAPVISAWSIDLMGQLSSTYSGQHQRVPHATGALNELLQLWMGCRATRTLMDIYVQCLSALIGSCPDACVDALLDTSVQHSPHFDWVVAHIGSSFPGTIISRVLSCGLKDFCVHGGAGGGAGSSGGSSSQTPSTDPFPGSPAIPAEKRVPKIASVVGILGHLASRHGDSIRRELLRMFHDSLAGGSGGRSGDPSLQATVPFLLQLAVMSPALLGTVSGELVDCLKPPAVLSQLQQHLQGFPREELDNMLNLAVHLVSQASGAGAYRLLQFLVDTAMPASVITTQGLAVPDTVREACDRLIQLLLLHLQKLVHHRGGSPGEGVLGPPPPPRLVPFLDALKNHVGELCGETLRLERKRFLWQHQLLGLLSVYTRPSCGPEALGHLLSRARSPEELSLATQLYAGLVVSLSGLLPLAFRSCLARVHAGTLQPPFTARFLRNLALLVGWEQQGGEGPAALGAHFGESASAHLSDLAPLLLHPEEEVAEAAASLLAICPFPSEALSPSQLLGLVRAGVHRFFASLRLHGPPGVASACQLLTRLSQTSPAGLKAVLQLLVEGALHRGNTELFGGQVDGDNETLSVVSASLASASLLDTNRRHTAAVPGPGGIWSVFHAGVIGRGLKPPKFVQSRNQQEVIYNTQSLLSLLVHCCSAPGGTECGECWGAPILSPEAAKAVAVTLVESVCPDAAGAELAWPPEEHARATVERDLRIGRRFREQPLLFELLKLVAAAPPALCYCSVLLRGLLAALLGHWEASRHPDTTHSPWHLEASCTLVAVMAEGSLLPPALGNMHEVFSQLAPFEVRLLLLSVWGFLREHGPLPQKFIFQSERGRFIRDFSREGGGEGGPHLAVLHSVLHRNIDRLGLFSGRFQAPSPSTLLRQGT
Chain of UniProt Q08334 (Q08334 whole entry, looked up): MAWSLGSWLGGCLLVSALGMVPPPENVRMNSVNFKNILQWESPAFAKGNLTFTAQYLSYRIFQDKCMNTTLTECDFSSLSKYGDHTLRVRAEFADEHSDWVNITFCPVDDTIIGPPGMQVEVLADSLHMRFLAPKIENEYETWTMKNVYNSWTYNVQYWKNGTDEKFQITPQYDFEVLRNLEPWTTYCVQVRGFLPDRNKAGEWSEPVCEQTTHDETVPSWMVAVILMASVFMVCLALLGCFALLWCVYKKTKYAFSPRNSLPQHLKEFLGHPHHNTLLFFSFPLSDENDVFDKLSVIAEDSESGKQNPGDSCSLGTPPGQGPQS
Chain of UniProt Q9NVC6 (Q9NVC6 whole entry, looked up): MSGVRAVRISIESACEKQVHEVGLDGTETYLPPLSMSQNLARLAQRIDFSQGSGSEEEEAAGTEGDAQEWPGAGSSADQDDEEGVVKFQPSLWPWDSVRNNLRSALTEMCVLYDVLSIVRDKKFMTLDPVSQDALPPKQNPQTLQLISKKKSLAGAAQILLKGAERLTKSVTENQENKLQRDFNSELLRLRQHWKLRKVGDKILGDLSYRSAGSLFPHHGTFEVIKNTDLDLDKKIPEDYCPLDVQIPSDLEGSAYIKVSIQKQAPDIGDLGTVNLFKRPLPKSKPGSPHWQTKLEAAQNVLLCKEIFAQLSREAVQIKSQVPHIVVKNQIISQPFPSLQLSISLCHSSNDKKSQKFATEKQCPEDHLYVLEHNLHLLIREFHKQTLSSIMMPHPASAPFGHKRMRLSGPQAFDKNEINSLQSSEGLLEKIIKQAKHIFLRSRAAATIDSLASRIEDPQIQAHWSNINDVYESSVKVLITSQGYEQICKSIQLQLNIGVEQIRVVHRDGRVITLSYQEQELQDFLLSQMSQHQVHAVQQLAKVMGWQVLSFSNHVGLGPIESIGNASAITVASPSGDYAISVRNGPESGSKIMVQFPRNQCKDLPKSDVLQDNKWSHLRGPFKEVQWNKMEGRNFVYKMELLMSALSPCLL
Chain of UniProt P55082 (P55082 whole entry, looked up): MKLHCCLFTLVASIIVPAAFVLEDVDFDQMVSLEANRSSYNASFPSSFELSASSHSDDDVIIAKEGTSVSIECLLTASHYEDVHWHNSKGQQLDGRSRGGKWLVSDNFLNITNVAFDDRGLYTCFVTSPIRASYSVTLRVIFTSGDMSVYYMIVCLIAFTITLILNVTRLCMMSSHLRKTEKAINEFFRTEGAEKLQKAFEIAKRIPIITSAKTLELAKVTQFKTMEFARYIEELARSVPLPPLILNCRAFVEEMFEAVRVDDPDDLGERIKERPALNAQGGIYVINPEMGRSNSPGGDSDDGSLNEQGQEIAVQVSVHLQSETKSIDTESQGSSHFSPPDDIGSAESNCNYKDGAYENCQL
Chain of UniProt O95819 (O95819 whole entry, looked up): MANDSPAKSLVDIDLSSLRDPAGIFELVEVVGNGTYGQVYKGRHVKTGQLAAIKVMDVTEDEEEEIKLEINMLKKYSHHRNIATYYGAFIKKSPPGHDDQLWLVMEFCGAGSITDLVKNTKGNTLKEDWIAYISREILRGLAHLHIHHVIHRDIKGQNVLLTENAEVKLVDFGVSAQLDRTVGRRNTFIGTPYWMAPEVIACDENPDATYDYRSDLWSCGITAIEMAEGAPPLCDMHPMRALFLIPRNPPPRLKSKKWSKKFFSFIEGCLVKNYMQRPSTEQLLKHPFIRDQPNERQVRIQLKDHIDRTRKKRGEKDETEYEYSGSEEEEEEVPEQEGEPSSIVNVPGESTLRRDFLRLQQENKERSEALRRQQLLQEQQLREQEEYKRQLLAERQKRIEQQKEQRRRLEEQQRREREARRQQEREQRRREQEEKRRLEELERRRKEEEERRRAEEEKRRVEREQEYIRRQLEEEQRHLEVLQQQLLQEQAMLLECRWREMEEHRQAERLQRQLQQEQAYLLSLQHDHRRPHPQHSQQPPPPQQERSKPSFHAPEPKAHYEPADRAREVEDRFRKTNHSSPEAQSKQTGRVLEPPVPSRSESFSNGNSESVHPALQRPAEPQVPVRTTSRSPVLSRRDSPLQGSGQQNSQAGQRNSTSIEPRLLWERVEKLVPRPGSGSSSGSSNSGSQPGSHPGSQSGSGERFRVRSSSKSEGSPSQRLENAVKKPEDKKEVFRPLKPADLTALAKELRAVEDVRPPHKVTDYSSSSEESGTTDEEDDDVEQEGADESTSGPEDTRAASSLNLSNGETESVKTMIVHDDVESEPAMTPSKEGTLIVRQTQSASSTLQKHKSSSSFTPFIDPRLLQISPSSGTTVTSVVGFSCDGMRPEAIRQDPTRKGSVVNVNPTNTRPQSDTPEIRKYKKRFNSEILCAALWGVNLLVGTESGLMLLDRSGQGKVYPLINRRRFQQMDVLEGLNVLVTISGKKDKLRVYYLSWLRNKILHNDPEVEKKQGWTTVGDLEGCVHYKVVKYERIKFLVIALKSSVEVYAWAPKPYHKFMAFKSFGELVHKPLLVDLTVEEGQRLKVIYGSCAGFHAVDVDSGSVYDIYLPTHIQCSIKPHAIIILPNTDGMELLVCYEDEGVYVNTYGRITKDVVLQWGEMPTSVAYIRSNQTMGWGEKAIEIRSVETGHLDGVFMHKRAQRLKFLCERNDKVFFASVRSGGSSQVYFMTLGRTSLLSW
Chain of UniProt P17936 (P17936 whole entry, looked up): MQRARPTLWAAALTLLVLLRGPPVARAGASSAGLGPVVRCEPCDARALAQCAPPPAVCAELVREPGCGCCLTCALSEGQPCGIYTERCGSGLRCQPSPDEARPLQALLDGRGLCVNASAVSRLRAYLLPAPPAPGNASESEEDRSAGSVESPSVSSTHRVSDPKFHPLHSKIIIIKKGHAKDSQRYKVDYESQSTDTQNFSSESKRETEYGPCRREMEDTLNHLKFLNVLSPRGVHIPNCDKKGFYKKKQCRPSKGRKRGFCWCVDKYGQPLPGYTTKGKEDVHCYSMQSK
Chain of UniProt O15243 (O15243 whole entry, looked up): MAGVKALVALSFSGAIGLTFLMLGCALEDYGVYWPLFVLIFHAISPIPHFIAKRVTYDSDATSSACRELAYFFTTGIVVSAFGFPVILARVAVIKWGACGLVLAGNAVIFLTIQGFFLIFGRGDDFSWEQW

Target | log2 fold change
MED17 (UniProt Q9NVC6) | 0.038 (inactive)
ITGA2B (UniProt P08514) | 0.112 (inactive)
KIF1B isoform 3 (UniProt O60333) | -0.246 (inactive)
MAN2B2 (UniProt Q9Y2E5) | 0.096 (inactive)
IGFBP3 isoform 2 (UniProt P17936) | 0.034 (inactive)
MAML1 (UniProt Q92585) | 0.15 (inactive)
INTS5 (UniProt Q6P9B9) | 0.052 (inactive)
LSR (UniProt M0QZL9) | 0.054 (inactive)
LUM (UniProt P51884) | 0.087 (inactive)
IGFBP6 (UniProt P24592) | 0.011 (inactive)
LYN isoform 2 (UniProt P07948) | -0.097 (inactive)
MCM10 (UniProt Q7L590) | 0.204 (inactive)
MFAP3 (UniProt P55082) | 0.25 (inactive)
MAP4K4 isoform 6 (UniProt O95819) | 0.049 (inactive)
IL10RB (UniProt Q08334) | -0.149 (inactive)
ITPRID2 (UniProt P28290) | 0.106 (inactive)
MAGED1 isoform 2 (UniProt Q9Y5V3) | 0.148 (inactive)

compound: Cc1sc2c(c1C)C(c1ccc(Cl)cc1)=N[C@@H](CC(=O)OC(C)(C)C)c1nnc(C)n1-2; test: as above
Method in brief: as §1

Target | log2 fold change
MED17 (UniProt Q9NVC6) | 0.032 (inactive)
ITGA2B (UniProt P08514) | 0.029 (inactive)
MAN2B2 (UniProt Q9Y2E5) | 0.074 (inactive)
IGFBP3 isoform 2 (UniProt P17936) | -0.083 (inactive)
LRBA, A0A494BZW2 | 0.113 (inactive)
INTS5 (UniProt Q6P9B9) | 0.065 (inactive)
IP6K1 (UniProt Q92551) | 0.194 (inactive)
MED12 isoform 2 (UniProt Q93074) | -0.434 (inactive)
LUM (UniProt P51884) | 0.144 (inactive)
MAPRE3 isoform 2 (UniProt Q9UPY8) | 0.279 (inactive)
MELK (UniProt Q14680) | 0.197 (inactive)
MFSD12 isoform 3 (UniProt Q6NUT3) | -0.129 (inactive)
LRRCC1 (UniProt Q9C099) | 0.046 (inactive)
MAP4K2 (UniProt Q12851) | -0.057 (inactive)
MCM10 (UniProt Q7L590) | 0.032 (inactive)
MFAP3 (UniProt P55082) | -0.155 (inactive)
MAP3K20 isoform 2 (UniProt Q9NYL2) | -0.033 (inactive)
IKZF1 (UniProt R9R4D9) | 0.039 (inactive)
MAP4K4 isoform 6 (UniProt O95819) | -0.037 (inactive)
LMNA isoform 2 (UniProt P02545) | -0.033 (inactive)
IL10RB (UniProt Q08334) | 0.029 (inactive)
LSR isoform 3 (UniProt Q86X29) | -0.067 (inactive)
MGRN1 isoform 2 (UniProt O60291) | 0.036 (inactive)
LEPROT (UniProt O15243) | -0.235 (inactive)
ING5 (UniProt Q8WYH8) | 0.036 (inactive)
MCOLN3 (UniProt Q8TDD5) | 0.039 (inactive)
MAPK11 (UniProt Q15759) | -0.014 (inactive)
